# CBFb-RUNX1 inh: blocks binding between human CBF-beta and RUNX1 | Q01196+Q13951 | AlphaScreen CBFb-His/RUNX1-biotin binding, biochemical | Potency, µM (titrated, usually from 59.8 µM), inactives show at the highest dose activity, negative = inhibition, most hits filed as inhibitors | 230,000 tested, under 10 active | AID 1477; active means well fitted curve in the direction sought with a large enough effect; inconclusive means small, poorly fitted or top-dose-only effect, or another doubt; inactive means no such curve, though single readings can be large; an effect the other way counts as inactive or inconclusive; further: % of control where 0% means no effect
#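 Read-out: AlphaScreen. Format: His-CBF-beta with biotinylated RUNX1 (30 nM each) preincubated 20 min, compound 15 min, Ni-chelate plus streptavidin beads 90 min; room temperature throughout.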
# ALDH1A1 inh: blocks purified human ALDH1A1 activity; Purified ALDH1A1, NADH fluorescence, propionaldehyde substrate; P00352; Potency, µM (series often up to 75.3 µM), inactives show top-dose activity, negative = inhibition, hits mostly inhibitors; hit rate 7.3% among 220,000; AID 1030;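 further: potency means the concentration at half of the fitted maximal effect; plate controls were no enzyme wells and a reference inhibitor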
# HPGD inh: HPGD (human) dehydrogenase inhibition; AID 894; hit rate 4.3% among 150,000; purified HPGD, NADH fluorescence kinetic, PGE2 substrate; Potency, µM, without a hit: at the highest dose activity change, negative = inhibition, usual class: inhibitors; P15428; further: potency means the concentration at half of the fitted maximal effect; on the % scale 0 is the no-effect control and ±100 the full control effect
#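 NADH formation kinetics: reaction with 30 uM PGE2 and 1 mM NAD+ (final), 20 nM enzyme, Tris-HCl pH 8 with Tween 20, after 15 min compound preincubation at room temperature. Fluorescence change, last versus first of five reads.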
# HTT ATP protect: protects HTT-Q103 PC12 cells, measured by ATP | AID 1471 | hit rate 0.14% among 230,000 | PC12 HTT-Q103 induced, cytoprotection, ATP luminescence, 40 h | Potency, µM (series often up to 56.4 µM), without a hit: cytoprotection (ATP increase), most hits filed as activators; active means well fitted curve in the direction sought with a large enough effect; inconclusive means small, poorly fitted or top-dose-only effect, or another doubt; inactive means no such curve, though single readings can be large; an effect the other way counts as inactive or inconclusive; further: potency means the concentration at half of the fitted maximal effect; % of control where 0% means no effect; nearly all actives have a fitted effect of over 45% in size
#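 PC12 cells with ecdysone-inducible HTT exon 1 Q103-GFP, induced with 100 nM tebufenozide and co-treated with library compounds in a dose series (1536-well, 1500 cells/well). Cytoprotection read as ATP content by ATPlite luminescence.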
# JMJD2E inh: blocks human JMJD2E demethylase activity. JMJD2E catalytic domain, FDH-coupled NADH fluorescence (FDH is formaldehyde dehydrogenase). B2RXH2. Potency, µM (titrated, usually from 57.1 µM), inactives show at the highest dose activity change, negative = inhibition, most hits filed as inhibitors. hit rate 1.6% among 230,000;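 further: potency means the concentration at half of the fitted maximal effect; 0% = wells with enzyme and -100% = buffer wells without enzyme; nearly all actives have a fitted effect of over 50% in size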
# Target sequence (B2RXH2 1-337 limits assumed): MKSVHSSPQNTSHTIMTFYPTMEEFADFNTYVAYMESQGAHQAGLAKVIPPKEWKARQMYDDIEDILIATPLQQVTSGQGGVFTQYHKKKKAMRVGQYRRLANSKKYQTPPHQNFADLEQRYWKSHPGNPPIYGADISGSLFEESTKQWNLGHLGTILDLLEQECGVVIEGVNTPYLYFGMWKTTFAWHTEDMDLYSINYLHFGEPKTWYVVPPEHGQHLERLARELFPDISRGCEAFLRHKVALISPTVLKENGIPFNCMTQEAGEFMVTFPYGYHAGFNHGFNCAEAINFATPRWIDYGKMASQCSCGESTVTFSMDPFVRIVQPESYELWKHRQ
# HTT aggregate: reduces HttQ103-GFP aggregates in PC12 cells; hit rate 1.1% among 220,000; Potency, µM (doses to about 46.1 µM), for the others: at the highest dose activity change, negative = inhibition, hits mostly inhibitors; PC12 HttQ103-GFP aggregates, Acumen cytometry, 40 h; active means well fitted curve in the direction sought with a large enough effect; inconclusive means small, poorly fitted or top-dose-only effect, or another doubt; inactive means no such curve, though single readings can be large; an effect the other way counts as inactive or inconclusive; further: potency means the concentration at half of the fitted maximal effect; on the % scale 0 is the no-effect control and ±100 the full control effect; nearly all actives have a fitted effect of over 60% in size
#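 PC12 cells with ecdysone-inducible HTT exon1 Q103-GFP, induced by 100 nM tebufenozide, given compounds in a concentration series. GFP aggregates (1–25 um, 6 SD above background) counted in lysates by laser-scanning cytometry, 488 nm excitation.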
# Starred values were filed as active, the others as inactive; ? = inconclusive; / = no result shown; [ ] = remark or other dose. Most compounds without a hit are left out; they make up all but 9.8% or so of the library. Unless noted, the call rests on the fitted dose curve; in most records, active means well fitted inhibition curve with a large enough effect (not every such curve was filed as active); inconclusive means small, poorly fitted or top-dose-only effect, or another doubt; inactive means no such curve, though single readings can be large or run the other way.
SMILES,CBFb-RUNX1 inh,ALDH1A1 inh,HPGD inh,HTT ATP protect,JMJD2E inh,HTT aggregate
C/C(=N\NC(=O)CCn1nnc2ccccc21)c1cccs1,-3%,0%,/,-4%[10 µM],3%,-7%[9.22 µM]
Cc1ccc(NC(=S)NNC(=O)c2ccc(N3CCOCC3)c([N+](=O)[O-])c2)cc1Cl,0%,7.9µM*,-11%,19%[10 µM],2%,?
COc1cc(C2NC(=O)NC(c3ccccc3)=C2C(C)=O)cc([N+](=O)[O-])c1O (configuration not stated),4%,?,/,1%[10 µM],-9%,3%[9.22 µM]
COc1ccc(CN(CCC(c2ccccc2)C2CCOC(C)(C)C2)C(C)=O)cc1 (configuration not stated),2%,?,-5%,-14%[10 µM],-12%,13µM*
Oc1cc2c(c(Cl)c1O)CCNCC2c1ccccc1 (configuration not stated),10%,5%,-13%,-14%,13µM*,/
C/C(CCS(=O)(=O)c1ccccc1)=N/O,4%,-8%,/,13%,-5%,13%
CN(C)Cc1nnnn1-c1cccc(-n2nnnc2CN(C)C)c1,3%,-10%,/,-6%[10 µM],-5%,-8%[9.22 µM]
O=C(CN1CCOCC1)N/N=C/c1cc2ccccc2nc1Cl,2%,?,?,-2%[10 µM],-23%,-2%
Cc1csc(NC(=O)c2ccc(C)c([N+](=O)[O-])c2)n1,4%,?,28µM*,-2%[10 µM],3%,-9%
O=C(CSc1nnc(COc2ccc(Cl)cc2)o1)N1c2ccccc2CCc2ccccc21,-10%,22µM*,2%,-53%,-4%,-14%
C/C(=N\NC(=O)c1ccn(C)n1)c1ccc(NC(=O)C2CCCC2)cc1,-20%,3%,14µM*,-20%[10 µM],30%,8%
COc1cccc(C(=O)Nc2ccc(S(=O)(=O)Nc3onc(C)c3C)cc2)c1,2%,15%,35µM*,-2%,5%,-9%
COc1ccc(-c2ccc(/C=C3/C(=N)N4C=CSC4=NC3=O)o2)c([N+](=O)[O-])c1,-20%,7%,?,10%[10 µM],?,-24%
O=C(COC(=O)/C=C/C(=O)N1CCN(c2ccccc2)CC1)NC(c1ccccc1)c1ccccc1,40%,19µM*,/,22%,6%,-7%
CS(=O)(=O)N1CCC[C@@]2(CCN(C(=O)Nc3cccc(F)c3)C2)C1,/,19%,6%,-7%,/,/
C=CCNc1nc(Nc2ccc([N+](=O)[O-])cc2)nc(N2CCCC2)n1,0%,32µM*,/,-156%,-4%,?
CCCCNC(=O)NS(=O)(=O)c1ccc(CO)cc1,4%,/,/,/,/,/
C=COCCNC(=O)Nc1ccc(Cl)c(Cl)c1,3%,-1%,20µM*,-13%[10 µM],-10%,1%
O=C(c1cc(-c2ccco2)on1)N1CCc2ccccc2C1,-30%,7.9µM*,11µM*,-9%,-28%,20%
COc1cnc(-c2ccccn2)nc1Sc1ccccc1,/,10µM*,/,-59%,7%,-18%
Cc1cc([N+](=O)[O-])nn1CCCC(=O)Nc1sc2c(c1C(N)=O)CCCC2,-4%,7%,4.5µM*,3%[10 µM],2%,-2%
CCOC(=O)c1ccc(NC(=S)NNC(=O)COC)cc1,-11%,8.9µM*,-20%,6%[10 µM],-3%,20%
NC(=O)CC[C@@H]1NC(=O)[C@H](CO)NC(=O)c2cc([N+](=O)[O-])cc(I)c2NCCCC[C@@H](C(N)=O)NC(=O)[C@H](Cc2ccc(O)cc2)NC1=O,-5%[2.36 µM],-1%,-1%,/,-4%,1%
Cn1c(=O)n(C)c2cc(C(=O)c3ccccc3)ccc21,-3%,7.9µM*,-14%,-38%,-2%,18%
Cc1ccc(O)c(NC(=S)NC(=O)C(C)C)c1,4%,/,/,-11%[10 µM],-22%,-3%[9.22 µM]
CCN(CC(=O)Nc1ccc(OC)cc1)CC(=O)Nc1ccc(Br)cc1F,2%,?,/,-27%,-1%,2%
O=C(NNC(=O)c1cccc(S(=O)(=O)N2CCc3ccccc32)c1)c1ccccc1,6%,-3%,/,-85%,-8%,?
